Giardia FBPA inh – qHTS Assay for Inhibitors of Fructose-1,6-bisphosphate Aldolase from Giardia Lamblia | A8B2U2 | purified Giardia FBPA | Potency, µM (titrated, usually from 59.6 µM), without a hit: top-dose activity, negative = inhibition, actives largely listed as inhibitors | actives 0.71% (n = 290,000) | AID 2451, 2010; further: potency means the concentration at half of the fitted maximal effect; on the % scale 0 is the no-effect control and ±100 the full control effect; nearly all actives have a fitted effect of over 55% in size
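Giardia FBPA (40 nM reagent) was preincubated 10 min at RT with compound (up to 57.5 uM final), then substrate plus GAPDH/TPI/NAD/arsenate coupling system with diaphorase/resazurin was added; resorufin fluorescence (525/598 nm) was read after 20 min.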
Shiga toxin inh – A qHTS for Small Molecule Inhibitors of Shiga Toxin | Vero cells, Shiga toxin protein synthesis inhibition reporter | inhibition, % at 38.7 µM | actives 9.2% (n = 290,000) | AID 2315, 2010; in the data active means inhibition mostly above about 28%, no sharp cut-off; inactive means mostly below about 43%; further: 0% is about no effect
Cycloheximide cs – Cycloheximide Counterscreen for Small Molecule Inhibitors of Shiga Toxin; actives 12% (n = 300,000); cell reporter, cycloheximide protein synthesis inhibition counterscreen; max response, %; AID 2314, 2010; in the data active means max response mostly above about 13%, no sharp cut-off; inactive means mostly below about 14%; further: read at 38.3 µM for the half of the compounds with a filed dose; 0% is about no effect
Sm TGR block – qHTS Assay for the Inhibitors of Schistosoma Mansoni Peroxiredoxins | Schistosoma mansoni thioredoxin glutathione reductase (TGR), Q962Y6 | purified TGR, DTNB reduction, TNB absorbance 405 nm | Potency, µM (top dose mostly 114 µM), without a hit: top-dose activity change, negative = inhibition, hits mostly inhibitors | actives 3% (n = 360,000) | AID 485364, 2010; further: potency means the concentration at half of the fitted maximal effect; on the % scale 0 is the no-effect control and ±100 the full control effect; nearly all actives have a fitted effect of over 60% in size
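First, TGR (20 nM dispensed) and NADPH were mixed with compound. Second, a 15 min room-temperature incubation followed. Third, further NADPH and then DTNB were added to start the reaction. Finally, TNB absorbance was monitored kinetically.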
LmPK inhibitor – qHTS Assay for Inhibitors of Leishmania Mexicana Pyruvate Kinase (LmPK). AID 1721, 2009. Potency, µM (highest dose often 57.5 µM), for inactives: at the highest dose activity change, negative = inhibition, usual class: inhibitors. actives 0.37% (n = 290,000). purified LmPK, Kinase-Glo ATP luminescence, 1 h; further: potency means the concentration at half of the fitted maximal effect; on the % scale 0 is the no-effect control and ±100 the full control effect
Target sequence (Q27686 whole entry, looked up): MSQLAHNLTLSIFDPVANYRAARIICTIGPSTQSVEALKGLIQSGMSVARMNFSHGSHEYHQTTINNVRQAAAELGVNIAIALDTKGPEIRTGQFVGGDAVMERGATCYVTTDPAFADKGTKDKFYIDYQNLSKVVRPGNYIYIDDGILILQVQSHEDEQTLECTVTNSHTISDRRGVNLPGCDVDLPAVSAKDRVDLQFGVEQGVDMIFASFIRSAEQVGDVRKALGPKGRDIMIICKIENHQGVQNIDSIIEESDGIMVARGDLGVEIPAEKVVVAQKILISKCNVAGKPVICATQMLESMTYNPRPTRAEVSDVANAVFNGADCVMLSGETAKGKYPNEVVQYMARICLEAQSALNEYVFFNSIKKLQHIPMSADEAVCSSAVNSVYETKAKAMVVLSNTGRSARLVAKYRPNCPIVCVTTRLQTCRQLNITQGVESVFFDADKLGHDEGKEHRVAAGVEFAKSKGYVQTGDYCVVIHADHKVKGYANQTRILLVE
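qHTS format; LmPK 0.1 nM; substrates PEP 0.5 mM and ADP 0.1 mM. One-hour room-temperature incubation, then coupled luciferase luminescence; 0.5 nM enzyme wells mark activation.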
Tb PYK inh – qHTS of Trypanosoma Brucei Inhibitors; TbPYK enzyme, Kinase-Glo Plus ATP luminescence, 45 min; Potency, µM (series often up to 76.8 µM), for inactives: at the highest dose activity, negative = inhibition, actives largely listed as inhibitors; actives 0.12% (n = 410,000); pyruvate kinase (Trypanosoma brucei), Q57TT1; further: potency means the concentration at half of the fitted maximal effect; on the % scale 0 is the no-effect control and ±100 the full control effect; nearly all actives have a fitted effect of over 50% in size
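Quantitative HTS: titrated library compounds versus trypanosomal pyruvate kinase in TEA buffer (pH 7.2) containing KCl, MgCl2, BSA and Tween-20. Reactions were initiated with ADP, 130 uM final. Kinase-Glo Plus luminescence was read after 45 min at RT.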
Active calls of the source: *; ? = inconclusive; / = no result given; + = active, no number; [ ] = dose if it differs, or a comment. Only a selection was taken, and hits are over-represented in it overall. Unless noted, the call rests on the fitted dose curve; in most records, active means well fitted curve in the direction sought with a large enough effect; inconclusive means small, poorly fitted or top-dose-only effect, or another doubt; inactive means no such curve, though single readings can be large; an effect the other way counts as inactive or inconclusive.

SMILES	Giardia FBPA inh	Shiga toxin inh	Cycloheximide cs	Sm TGR block	LmPK inhibitor	Tb PYK inh
CCC1(c2cnc[nH]2)Cc2ccccc2C1	/	/	/	/	/	-9%
C[C@@H]1CCC[C@]2(C)CCCC[C@@]12O	4%	-5	-3	/	/	/
Cc1c(C(=O)N2CCCC2)oc2c1-c1nn(CC(=O)NCc3ccccc3Br)cc1CC2	/	/	/	-29%	/	0%
O=C1N(c2ccc(Cl)cc2)C(c2ccccc2)N2CCCN12 (stereo not given)	4%	9	0	0%	1%	33%
O=c1sc(N2CCN(c3ccccc3F)CC2)nc2ccsc12	-5%	56*	37*	1%	4%	-1%
CCc1ccccc1NC(=O)CSc1nnc(-c2cc(C)[nH]n2)n1N	/	-4	2	8%	4%	2%
CN(C)c1nc(F)c(F)c(S(=O)(=O)c2ccccc2)c1F	4%	23	11	40µM*	-1%	8%
CCOC(=O)c1ccc(CSc2nnc(N)s2)cc1	0%	92*	39*	-1%	-15%	-1%
O=C(CSc1nnc(-c2ccc(O)cc2)n1Cc1ccco1)c1cccs1	-4%	15	8	25µM*	3%	-3%
C/C(CC(C)C)=N\NC(=O)Nc1ccccc1	0%	42*	42*	-7%	0%	8%
O=C(O)Cn1cc(C(=O)c2cccs2)c2ccccc21	9%	17	-3	3%	-1%	3%
CN1C(C(=O)NCc2ccco2)CC2Cn3c(nc4cc(Cl)c(Cl)cc43)C21 (stereo not given)	-2%	2	13*	-27%	3%	-5%
COc1ccc(N2Cc3cccc(C(=O)Nc4cccc(F)c4)c3C2=O)cc1	/	/	/	-3%	/	7%
COCCCNc1oc(COc2ccc(Cl)cc2Cl)nc1C#N	-1%	-7	1	20µM*	10%	2%
CCCOC1CCCN(C(=O)c2cc(COc3ccc(-n4cncn4)cc3)on2)C1 (stereo not given)	2%	63*	38*	-15%	0%	3%
Cc1ccsc1C(=O)OCC(=O)N1CCN(C(=O)c2ccco2)CC1	3%	26*	33	-2%	-4%	-7%
O=C(/C=C/c1ccccc1Cl)c1ccc(O)cc1	-1%	54*	29*	45µM*	-11%	-5%
CCCn1c(N)c(N(CCOC)C(=O)c2cc(-c3ccco3)nc3ccccc23)c(=O)[nH]c1=O	/	-38	2	18µM*	-2%	0%
O=C1NC(=O)/C(=C\c2ccccc2OCc2ccc([N+](=O)[O-])cc2)N1	-3%	-12	-5	1%	-1%	-20%
O=C(COc1ccc(Br)cc1Cl)c1ccc[nH]1	-1%	69*	38*	-18%	-7%	7%
Cc1ccsc1C(=O)N1CCCC(CO)(Cc2ccccc2)C1 (stereo not given)	2%	38	22*	0%	11%	2%
O=C(CCc1nnc(-c2ccsc2)o1)NCc1ccccc1OC(F)(F)F	0%	9	10*	0%	4%	-3%
Cc1cccnc1NC(=O)Cn1nc([N+](=O)[O-])cc1C	6%	6	-3	2%	1%	-1%
Cc1ccc2nc(-c3ccc(Cl)cc3)cc(C(=O)OCC(=O)c3ccccc3)c2c1	/	/	/	0%	/	-8%
O=C(CNC(=O)c1ccc(Cl)cc1Cl)OCc1nc2ccccc2s1	5%	70	2	-2%	-2%	-1%
SMILES	Giardia FBPA inh	Shiga toxin inh	Cycloheximide cs	Sm TGR block	LmPK inhibitor	Tb PYK inh
CCc1ccc(OCC(=O)N(C)C)c(Br)c1	2%	1	5	0%	2%	-1%
COc1ccc(NC(=O)CNC(=O)C2CCCCC2)cc1	9%	20	22*	0%	6%	-3%
CC(=O)Nc1cc2nn(-c3ccccc3)nc2cc1C	-3%	83*	59*	7%	-6%	-2%
Cc1ncoc1C(=O)Nc1cccc(Cl)c1	-2%	100*	63*	0%	-28%	-16%
COc1cccc(C(=O)c2c[nH]c(C(=O)NCc3cccnc3)c2)c1	1%	16	1	4%	2%	-22%
COc1cccc(NC(=O)COC(=O)C2CC(=O)N(c3ccc(C)cc3)C2)c1 (stereo not given)	/	/	/	-3%	/	0%
N#Cc1c(N)nc(N)nc1Nc1ccc(Br)cc1	2%	90*	41*	10%	2%	10%
COC(=O)c1ccc(/C=C(\C#N)c2ccccn2)cc1	-1%	133*	39*	0%	-19%	10%
Cc1ncsc1CCOC(=O)c1ccccc1	-16%	58*	38*	-7%	-19%	0%
Cc1csc(N/N=C/c2ccccc2F)n1	9%	56*	38*	-6%	-2%	-2%
COc1ccccc1CNc1ccc2c(c1)CCC2	?	/	32*	?	9%	-5%
Cc1cccc(NC(=O)CC2c3ccccc3Oc3ccccc32)c1	0%	-6	1	-1%	7%	-1%
CCN(CC)CCC(C)OC(c1ccccc1)c1ccccc1 (stereo not given)	-9%	53*	22*	2%	-6%	7%
CCc1ccc(Sc2cc(C(=O)NCc3ccccc3OC)c3ccccc3n2)cc1	/	/	/	5%	/	-8%
COC(=O)c1ccccc1NC(=O)Nc1ncccc1C	0%	-14	-3	/	-3%	2%
Cc1nc2ccccc2c2nc(NC(=O)Cc3ccccc3)nn12	2%	42*	10	-5%	-2%	10%
COCC(C)n1c(C)cc(C(=O)CSc2nnnn2-c2ccc(O)cc2)c1C (stereo not given)	-2%	50*	29*	-27%	-1%	12%
CCNC(=O)[C@@H]1CCCN1C(=O)[C@H](CCCN=C(N)N)NC(=O)[C@H](CC(C)C)NC(=O)[C@@H](Cc1c[nH]c2ccccc12)NC(=O)[C@H](Cc1ccc(O)cc1)NC(=O)[C@H](CO)NC(=O)[C@H](Cc1c[nH]c2ccccc12)NC(=O)[C@H](Cc1cnc[nH]1)NC(=O)[C@@H]1CCC(=O)N1	/	/	/	/	/	-1%
CCC(=O)N1CCc2cc(S(=O)(=O)CCC(=O)N(C)c3ccc(OC)cc3OC)ccc21	-6%	-9	-3	-2%	3%	0%
CC(C)c1nc(C#N)c(NCCCn2ccnc2)o1	-11%	-16	5	-17%	-2%	35%
COC(=O)c1ccc(NC(=S)Nc2ccc(O)cc2)cc1	0%	14	5	/	1%	-7%
Cc1ccoc1C(=O)NCCCNC(=O)c1occc1C	?	5	5	45µM*	-3%	-1%
Cc1cc(-c2ccc(N3CCOCC3)cc2)nc2ccccc12	-5%	28*	30*	-1%	-4%	-11%
CCN(CC)C(=O)COC(=O)c1cc(-c2ccc(OC)cc2)nc2ccccc12	-6%	35	23*	-7%	5%	7%
COc1ccc(NC(=O)c2ccc(Cc3ccc(C)cc3)o2)cc1	3%	29	24*	-36%	4%	2%

Assay outcomes as filed in PubChem.
